Holding throughout (experiment): NCI-60 one-dose screen, 48 h (100 = growth as untreated, 0 = no growth, -100 = all killed)
Test [1] relates to NCI-H23 lung. Conditions: 10 µM unless noted.
Test [2] concerns NCI-H226 lung. To be noted: 10 µM unless noted.
For test [3], the system named is NCI-H322M lung. Conditions: 10 µM unless noted.
In test [4] the test system is HOP-62 NSCLC. Conditions: 10 µM unless noted.
Test [5] has as its system NCI-H460 lung. To be noted: 10 µM unless noted.
For test [6], the system named is HOP-92 NSCLC. Conditions: 10 µM unless noted.
For test [7], the system named is NCI-H522 lung. To be noted: 10 µM unless noted.
In test [8] the test system is A549/ATCC NSCLC. To be noted: 10 µM unless noted.
Test [9] relates to 786-0 renal. To be noted: 10 µM unless noted.
Test [10] has as its system COLO 205 colon. Conditions: 10 µM unless noted.
Test [11] has as its system DU-145 prostate. To be noted: 10 µM unless noted.
The test system of test [12] is K-562 leukemia. To be noted: 10 µM unless noted.
Test [13] concerns MALME-3M melanoma. To be noted: 10 µM unless noted.
Test [14] concerns MDA-MB-231 breast. Conditions: 10 µM unless noted.
The test system of test [15] is RXF 393 renal. To be noted: 10 µM unless noted.
Test [16] relates to SF-268 CNS. Conditions: 10 µM unless noted.
Test [17] deals with SF-295 CNS. To be noted: 10 µM unless noted.
Test [18] deals with SF-539 CNS. To be noted: 10 µM unless noted.
The test system of test [19] is UACC-257 melanoma. To be noted: 10 µM.
Test [20] concerns M14 melanoma. Conditions: 10 µM unless noted.

This is an account of results in PubChem BioAssay (NCI).

About 83,000 compounds went through this panel and 20% of them were active in at least one assay; those are over-represented in the sample as a whole.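 Testing used 96-well plates and a 48-hour single-concentration exposure. Example: -40 means 40% of the starting cells died.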 Values without a mark were called inactive. Calls of active or inactive are those of the source. How the source made its calls: active means growth percent below 10; inactive means the rest.

Take `O=c1oc2cc(OS(=O)(=O)c3ccccc3)c(Cl)cc2c2c1CCCCCC2`: the growth in [1] was 80.1%; in [2] it was 81.7%; in [3], 95.4%; in test [4] it was 118%; in [5], 96.1%; in test [6], 65.7%. Further, the growth in [7] is 73.2%; in [8], 88.2%; in [9] it was 87.7%; in test [10] it was 94.4%; in [11], 93.6%; in test [12], 84.9%. The growth was 106% in test [13]; 89.4% in test [14]; 90.8% in test [15]; 100% in [16]; 92.6% in [17]; 78.4% in test [18]. For the same compound, the growth in test [19] is 92.8%; in test [20], 80.3%.
For `O=C(CCCn1c(=O)c2sc3ccccc3c2n2nnc(-c3ccccc3)c12)NCCc1cnc[nH]1`, the growth in test [1] is -20.4% (active); in test [2], 105%; in [3] it was -13.7% (active); in [4] it was -59.8% (active); in test [5], -44.1% (active); in test [6] it was -54.5% (active). The growth in [7] was -71.9% (active); in test [8], -45.7% (active); in test [9] it was -77.7% (active); in [10], -36.8% (active); in [11] it was -68.8% (active); in [12] it was 82.6%. The growth in test [13] is -72.2% (active); in [14], -70.8% (active); in [15] it was -46.2% (active); in test [16], -1.01% (active); in [17] it was 8.37% (active); in test [18], -82.8% (active). Further, the growth in test [19] is -44.4% (active); in test [20] it was -78.6% (active).
As for `COc1cc2nc(N3CCC[C@@H](NC4=CC(=O)c5ccccc5C4=O)C3)nc(N)c2cc1OC`, the growth in test [1] is 87.2%; in test [2], 113%; in [3] it was -65.3% (active); in [4] it was 94.5%; in test [5] it was -72.9% (active); in test [6], 84.8%. Besides, the growth was 94.3% in test [7]; -74.6% (active) in test [8]; 94.7% in test [9]; -71.8% (active) in [10]; -53.8% (active) in [11]; -47.1% (active) in [12]. In addition, the growth is 94.8% in test [13]; -71.2% (active) in test [14]; -76.3% (active) in test [15]; -47.4% (active) in test [16]; -89% (active) in test [17]; -99.9% (active) in [18]. Moreover, the growth is 95.3% in test [19] and 96.3% in test [20].
Turning to `COc1cc(NC(=O)CCl)ccc(=O)c1`, the growth in test [1] is 53.7%; in test [2], 122%; in [3] it was 86.4%; in test [4], 113%; in test [5], 77.4%; in test [6], 79%. Moreover, the growth was 17.2% in test [7]; 84.5% in test [8]; 106% in test [9]; 82.6% in [10]; 83.5% in [11]; 75.2% in test [12]. Moreover, the growth in test [13] is 87.7%; in test [14], 58.6%; in test [15], 84.7%; in test [16], 77.6%; in test [17], 80.9%; in test [18], 83.5%. The growth in test [19] is 66%; in test [20], 78.6%.
`Cc1cccc(-n2c(C)nc3ccc(NC(=O)NCCCl)cc3c2=O)c1`: the growth in test [1] was 86.8%; in test [2] it was 95.3%; in test [3], 105%; in [4] it was 96%; in test [5] it was 100%; in [6], 86%. Besides, the growth in test [7] was 98.9%; in [8] it was 101%; in test [9], 93.5%; in [10] it was 104%; in test [11], 104%; in test [12], 112%. Further, the growth in test [13] was 115%; in [14], 111%; in test [15], 102%; in [16], 95.1%; in [17], 99.6%; in [18] it was 99%. The growth in [19] is 97.2%; in [20], 98.7%.
For the compound `O=S(=O)(c1ccccc1)n1ccc(-c2ccc3c(c2)CCO3)n1`, the growth in [1] is 78.4%; in [2], 64.6%; in test [3] it was 91.4%; in test [4], 98.8%; in test [5], 87.3%; in [6], 41.8%. For the same compound, the growth in test [7] is 61.7%; in [8], 78.8%; in [9], 90.3%; in test [10], 96.9%; in test [11], 95%; in test [12] it was 56.1%. Besides, the growth in [13] was 94%; in test [14], 82.9%; in test [15], 82.9%; in test [16], 92.7%; in [17], 83.3%; in test [18] it was 86.7%. Also, the figures for the growth in [19] and in [20] were 79.9% and 101%, respectively.
For `CC(C(=O)n1cc(-c2ccccc2)c(-c2ccccc2)c1)c1ccccc1` (stereo not given), the growth is 101% in test [1]; 104% in [2]; 110% in test [3]; 95.4% in test [4]; 104% in test [5]; 90.5% in test [6]. In addition, the growth in [7] was 102%; in test [8] it was 88.7%; in test [9], 98%; in [10], 122%; in test [11], 113%; in test [12], 104%. In addition, the growth in [13] was 108%; in [14], 108%; in test [15], 112%; in test [16], 118%; in [17], 91.9%; in [18], 104%. The growth in test [19] was 95.3%; in [20], 108%.
